gsp agonist: activates gsp, the McCune-Albright syndrome mutation; gsp mutant cells, cAMP HTRF, 30 min; Potency, µM (series often up to 76.9 µM), for inactives: at the top dose activation (cAMP increase), most hits filed as activators; 0.13% of 340,000 active; active means well fitted activation curve with a large enough effect; inconclusive means small, poorly fitted or top-dose-only effect, or another doubt; inactive means no such curve, though single readings can be large or run the other way; cell line not stated here;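 further: phosphodiesterase inhibitor Ro 20-1724 added with compounds to block cAMP breakdown; potency means the concentration at half of the fitted maximal effect; nearly all actives have a fitted effect of over 60% in size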
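Cells in DMEM/10% FBS with G418 were pretreated with compounds in DMSO plus […] (300 uM stock) for 30 min at 37C. cAMP was measured by HTRF (cAMP-d2 plus anti-cAMP antibody-K) after 30 min at room temperature.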
RXFP1 agonist: activates the human relaxin receptor RXFP1; Q9HBX9; HEK293T-RXFP1 cAMP TR-FRET, 30 min; response scale: percent of porcine relaxin response, buffer zero; Potency, µM (highest dose often 57.5 µM), inactives show at the top dose activation, usual class: activators; 0.3% of 370,000 active; AID 2676; active means well fitted activation curve with a large enough effect; inconclusive means small, poorly fitted or top-dose-only effect; further: potency means the concentration at half of the fitted maximal effect; on the % scale 0 is the no-effect control and ±100 the full control effect; nearly all actives have a fitted effect of over 60% in size
Target sequence (Q9HBX9 whole entry, looked up): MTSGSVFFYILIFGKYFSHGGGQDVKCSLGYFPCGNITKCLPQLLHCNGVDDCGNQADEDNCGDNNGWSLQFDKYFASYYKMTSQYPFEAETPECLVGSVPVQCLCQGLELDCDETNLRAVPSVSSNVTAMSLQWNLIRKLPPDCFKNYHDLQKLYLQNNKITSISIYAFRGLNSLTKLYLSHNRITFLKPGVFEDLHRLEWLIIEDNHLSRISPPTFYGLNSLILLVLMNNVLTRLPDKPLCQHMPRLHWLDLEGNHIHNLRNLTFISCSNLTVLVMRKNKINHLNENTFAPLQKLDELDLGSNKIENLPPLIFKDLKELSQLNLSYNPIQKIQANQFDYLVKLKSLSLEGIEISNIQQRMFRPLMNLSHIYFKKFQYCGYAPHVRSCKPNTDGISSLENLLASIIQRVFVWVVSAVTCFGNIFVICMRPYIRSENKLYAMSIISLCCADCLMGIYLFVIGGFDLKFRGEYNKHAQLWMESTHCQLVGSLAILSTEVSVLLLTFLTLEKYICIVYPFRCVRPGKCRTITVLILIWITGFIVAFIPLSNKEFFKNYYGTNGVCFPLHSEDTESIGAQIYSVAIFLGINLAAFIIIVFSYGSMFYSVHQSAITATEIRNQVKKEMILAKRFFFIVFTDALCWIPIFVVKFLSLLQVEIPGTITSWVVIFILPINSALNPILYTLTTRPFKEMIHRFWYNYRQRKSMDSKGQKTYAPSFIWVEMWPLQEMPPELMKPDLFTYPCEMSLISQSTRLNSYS
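HEK293T cells stably expressing RXFP1 were pretreated with the PDE4 inhibitor Ro 20174, exposed to compounds for 30 min at 37C, lysed, and cAMP was read by TR-FRET. Data normalized to buffer (basal) and 29 nM porcine relaxin (100%).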
gsp antagonist: antagonists of gsp mutant (McCune-Albright syndrome) | gsp-mutant cells, cAMP HTRF, 30 min | 0.4% of 340,000 active | Potency, µM (top dose mostly 76.9 µM), inactives show top-dose activity change, negative = inhibition, most hits filed as inhibitors; calls by dose curve; cell line not stated here;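 further: intracellular cAMP measured with PDE inhibitor Ro 20-1724 present during compound exposure; potency means the concentration at half of the fitted maximal effect; on the % scale 0 is the no-effect control and ±100 the full control effect; nearly all actives have a fitted effect of over 65% in size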
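Cells, 2000/well, grown 16–24 h in DMEM 10% FBS with 0.5 mg/ml G418, then compounds plus […] (300 uM addition stock), 30 min at 37C. cAMP read by HTRF (cAMP-d2 and anti-cAMP antibody-K in lysis buffer) after 30 min RT.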
RXFP1 antagonist: blocks the human relaxin receptor RXFP1; Q9HBX9; HEK293-RXFP1, relaxin-stimulated cAMP HTRF, 30 min; active compounds read low; activity change, negative = inhibition, % at 57.5 µM; 0.59% of 350,000 active;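 active means activity change of -60% or lower, but not beyond a set lower limit; inconclusive means change between -60% and -40%, or beyond the set limit; inactive means change above -40%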; further: on the % scale 0 is the no-effect control and ±100 the full control effect
Akt phos inh: inhibitors of Akt phosphorylation; Neuro2A IGF-stimulated pAkt S473 HTRF, 20 min; active compounds read low; activity change, % for hits at 50 µM; 0.32% of 360,000 active; AID 651550; in the data active means activity change below about -80%; inconclusive means mostly about -51% to -80%; further: on the % scale 0 is the no-effect control and ±100 the full control effect
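Neuro2A cells (4,500/well, DMEM with 0.5% FBS) were treated with compound at a single 50 µM final concentration, stimulated with 6 nM IGF for 20 min at 37 °C, and lysed. Phospho-Akt Ser473 was read by HTRF as 665/615 ratio ×10^4.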
Starred values were filed as active, the others as inactive; i = inactive; ? = inconclusive; / = no result shown; [ ] = another dose, or the depositor's remark. An excerpt weighted towards active compounds, which were near 1.2% of everything screened.

SMILES	gsp agonist	RXFP1 agonist	gsp antagonist	RXFP1 antagonist	Akt phos inh
COc1ccc(CNC(=O)c2cc3c(=O)n(C)c4ccccc4c3n2C)c(OC)c1	/	-2.7%	/	/	/
CC(C)NC(=O)c1cc2cc(Br)ccc2oc1=O	-22.3%	-3.4%	-6.6%	5.8	i
CCC(=O)NC(c1cccs1)c1cc(Br)c2cccnc2c1O (stereo unspecified)	/	1.9%	/	/	/
CCNC(=O)CSc1nnc(C2CC2)n1-c1ccccc1	2.4%	-0.6%	9.4%	3.1	i
O=C(NCc1ccc(F)cc1)c1cnc(N2CCCCC2)c2ccccc12	/	6.5%	/	-61.8*	/
COC(=O)CCC(NC(=O)c1cc(C)oc1C)C(=O)OC (stereo unspecified)	-1.9%	0.3%	4.2%	-5.3	-104.7%*
C=C1CSc2nc(=O)c3c4c(sc3n21)CCC4	?	11.1%	-5.4%	-4.3	-115.0%*
Fc1ccc(-c2onc3ccc(C4OCCO4)cc23)cc1	-10.0%[15.4 µM]	-0.9%	11.2µM*	-4.2	i
O=C(Nc1ccc(S(=O)(=O)N2CCOCC2)cc1)c1cc(-c2cc(Cl)ccc2O)n[nH]1	-35.4%	1.1%	?	-60.3*	i
O=C(O)c1cccc(S(=O)(=O)Nc2ccc3oc(=O)sc3c2)c1	?	-5.2%	7.0%	12.3	-113.8%*
CCOC(=O)c1cc(-c2ccccc2)n(CCC(=O)Nc2ccc(Cl)c(C(F)(F)F)c2)c1C	/	-0.6%	/	?	/
COc1ccc(CCNc2ncnc3sc(C)cc23)cc1OC	-20.7%	-0.2%	35.5µM*	-18.2	i
O=C(Cc1ccc(Cl)cc1)N/N=C/c1ccccc1	5.8%	-0.5%	6.5%	23.4	i
N#C/C(=N\Nc1ccc(Cl)cc1)C(=O)c1ccccc1	-3.2%[15.4 µM]	-0.9%	28.2µM*	-16.3	i
COc1ccc(NC(=O)COC(=O)Cc2c(F)cccc2Cl)cc1	?	-0.4%	44.7µM*	-11.3	i
Cc1ccc(O)c(-c2n[nH]c3c2C(c2ccccc2F)N(Cc2ccco2)C3=O)c1 (stereo unspecified)	/	-2.4%	/	-68.8*	/
CSC1=C(C#N)C(CC(C)C)C2=C(CCCC2=O)N1 (stereo unspecified)	10.4%	0.5%	2.8%	7.8	-117.6%*
COc1ccc(C(=O)NCC2(c3ccccc3)CCCC2)c(OC)c1	-13.9%	-0.7%	?	-5.3	i
COc1ccc(-n2c(=O)c3c4c(sc3n(CC(=O)N3CCCCC3C)c2=O)CCC4)c(OC)c1 (stereo unspecified)	/	-0.3%	/	-14.1	/
O=C1c2ccsc2SCCN1Cc1ccc(F)cc1	-64.6%	3.6%	-23.3%	1.9	i
O=C(N/N=C/c1cc2c3c(c1O)CCCN3CCC2)c1ccccc1O	-6.1%[15.4 µM]	2.1%	?	-76.2*	i
Cc1ccc(OCC(=O)N2CCN(c3nnc(-c4ccc(C)cc4)c4ccccc34)CC2)cc1	1.2%	-0.3%	35.5µM*	-4.6	i
O=C(CNC(=O)c1ccccc1Br)N/N=C\c1cc([N+](=O)[O-])cc(Br)c1O	-0.2%	-4.4%	-5.1%	-67.2*	i
CC(C)c1ccc(OC(=O)c2cc(-c3ccccc3)on2)cc1	/	6.8%	/	2.2	/
CC(=O)c1ccc(Nc2nc(=O)c3cccnc3s2)cc1	10µM*	?	11.3%	18.1	i
SMILES	gsp agonist	RXFP1 agonist	gsp antagonist	RXFP1 antagonist	Akt phos inh
Cc1ccccc1C(=O)N1CCC(C(=O)N2CCN(c3ncccn3)CC2)CC1	-16.9%	0.9%	2.2%	4.9	i
OCC(O)CS (stereo unspecified)	/	/	/	-12.9	/
COc1ccc(NC(=O)c2c(C)oc3ccc(O)c(CN4CCN(C)CC4)c23)cc1Cl	/	0.0%	/	-13.9	/
O=C(CCS(=O)(=O)c1ccc(Br)cc1)N1CCN(Cc2ccccc2)CC1	-2.2%	3.8%	-14.5%	-4.2	-109.3%*
COC(=O)c1cccc(NC(=O)Nc2ccc(Cl)c(Cl)c2)c1	-1.4%	0.5%	35.5µM*	?	i
COc1cc(NS(=O)(=O)c2cc3[nH]c(=O)c(=O)[nH]c3cc2C)cc(OC)c1OC	21.6%	2.6%	9.7%	6.1	i
Cc1ccccc1C(=O)N1CC/C(=N/OS(=O)(=O)O)c2ccc(Cl)cc21	/	/	/	-14.9	/
CCCCNc1c(-c2cccc(-c3cc(C(C)=O)cs3)c2)nc2cc(C)ccn12	21.7%	-1.2%	31.6µM*	/	i
COc1ccc(-c2c[n+](CC(=O)OC3CC(C)CCC3C(C)C)c3n2CCC3)cc1 (stereo unspecified)	-19.8%	-1.0%	13.5%	?	i
Cc1ccccc1N1CCN(Cc2ccc(Br)o2)CC1	10.3%[15.4 µM]	0.9%	4.0%	-65.1*	i
Cc1cccc(NC(=O)C2CCCN(c3nnc(-n4c(C)ccc4C)s3)C2)c1C (stereo unspecified)	/	-2.3%	/	0.2	/
Cc1ccc(S(=O)(=O)NCCc2nnc3ccc(SCc4ccccc4F)nn23)cc1	/	2.8%	/	2.7	/
Cc1ccc(C(=O)Oc2ccc(C(O)CNC(C)(C)C)cc2OC(=O)c2ccc(C)cc2)cc1 (stereo unspecified)	/	/	/	18.3	/
CCn1cc(/C=C/C(=O)NCc2c(C)nn(C)c2C)cn1	-35.8%	-3.6%	-3.6%	-0.7	-107.2%*
CC1CN(C(=O)N2CCC(C(=O)NC3CCCCCC3)CC2)c2cc(Cl)ccc2O1 (stereo unspecified)	/	1.5%	/	-5.3	/
CCc1ccc(-n2c(=O)c3cccnc3n2CC(=O)N(CC)c2cccc(C)c2)cc1	/	9.0%	/	-31.0	/
O=C(OCc1cc(=O)n2cc(Br)ccc2n1)C1COc2ccccc2O1 (stereo unspecified)	10µM*	9.2%	-3.8%	-9.9	i
CN(C)S(=O)(=O)c1ccc(N2CCCC2)c(C(=O)OCC(=O)N2CCN(c3ccccc3)CC2)c1	4.8%	-0.8%	4.6%	-13.3	i
Cc1ccc(-n2nc(C)c3c(C(F)(F)F)cc(-c4cccnc4)nc32)cc1C	/	1.4%	/	0.5	/
CN1CCN(c2nc3c(c(=O)n(C)c(=O)n3C)n2CC(=O)C23CC4CC(CC(C4)C2)C3)CC1	?	10.1%	8.7%	3.7	-82.3%*
O=C1CCSC2(C(=O)N(Cc3ccc(F)cc3)c3ccccc32)N1c1ccc(F)c(F)c1 (stereo unspecified)	/	-1.7%	/	-72.0*	/
COC(=O)c1ccc(NC(=O)Nc2ccc(F)c(Cl)c2)cc1	0.5%	2.7%	35.5µM*	-20.4	i
Cc1cc(NC(=S)N(Cc2cccc(Br)c2)CC2CCC(C(=O)O)CC2)ccc1Cl (stereo unspecified)	6.3%	-0.2%	28.2µM*	-1.7	i
CCOC(=O)C(NC(=O)c1ccccc1Cl)(Nc1ccc(C)c(C)c1)C(F)(F)F (stereo unspecified)	15.0%	2.1%	-10.8%	-2.1	i
CCN1CCc2c(sc(-n3cccc3)c2C(C)NC(=O)Nc2ccc(C(=O)OC)cc2)C1 (stereo unspecified)	/	7.6%	/	-18.4	/
COc1ccccc1CCNC(=O)Cc1c(C)c2c(cc(C)c3c(C)coc32)oc1=O	/	-3.2%	/	7.1	/

Compound activity deposited in PubChem BioAssay by National Center for Advancing Translational Sciences (NCATS).
